From PubChem BioAssay
Cycloheximide cs = counter-screen hit for Shiga toxin inhibitors, cycloheximide. cell reporter, cycloheximide protein synthesis inhibition counterscreen. max response, %. 300,000 tested, 12% active. AID 2314; in the data active = max response mostly above about 13%, no sharp cut-off; inactive = mostly below about 14%; note: read at 38.3 µM for the half of the compounds with a filed dose
Pf growth 48h = P. falciparum growth inhibition at 48 hours (one generation) | Potency, µM (top dose mostly 28.7 µM), usual class: inhibitors | P. falciparum luciferase growth in erythrocytes, 48 h | AID 504832 | 310,000 tested, 5.9% active
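Luciferase-expressing parasites in RBCs, 2% Hct / 0.1% parasitemia final; RPMI 1640 + 0.5% Albumax; 37 C, 5% CO2, one generation; luminescence read-out, lower signal = inhibition.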
Pf growth 96h = inhibits malaria parasite growth, 96 h. P. falciparum luciferase reporter growth, 96 h. Potency, µM (highest dose often 28.7 µM), actives largely listed as inhibitors. 320,000 tested, 6.9% active
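96 h incubation, 37 C, 5% CO2, of luciferase-reporter P. falciparum-infected RBCs (2% hematocrit, 0.05% parasitemia final) with test compounds; endpoint luminescence.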
Shiga toxin inh = blocks Shiga toxin action in Vero cells; Vero cells, Shiga toxin protein synthesis inhibition reporter; inhibition, % at 38.7 µM; 290,000 tested, 9.2% active; AID 2315; in the data active = inhibition mostly above about 28%, no sharp cut-off; inactive = mostly below about 43%
Each line names hits and unclear results; the compound was inactive in the other large screens. Compounds with a hit are over-represented: about 21% of the library has one in this group of screens. Unless noted, calls come from the whole dose curve; as a rule, active = well fitted inhibition curve with a large enough effect; inconclusive = small, poorly fitted or top-dose-only effect, or another doubt; inactive = no such curve, though single readings can be large or run the other way.

Cc1cccc(OCCCC(=O)Nc2ccc(S(=O)(=O)Nc3onc(C)c3C)cc2)c1C	none
Nc1nc(-c2ccc3c(c2)OCCO3)c(CC(=O)O)s1	none
COC(=O)[C@@]1(Cc2ccc(F)cc2)[C@H]2c3cc(C(=O)N(C)C)n(CCSCCO)c3C[C@H]2CN1C(=O)c1ccccc1	Pf growth 48h 6.6µM, Pf growth 96h 13µM
COc1ccc(NC(=O)CS(=O)CC(=O)Nc2ccc(F)cc2F)cc1 (configuration not stated)	none
CCCC1(c2ccccc2)NC(=O)N(CC(=O)N2CC(=O)Nc3ccccc32)C1=O (configuration not stated)	Pf growth 48h 2.9µM, Pf growth 96h inconclusive (no result: Cycloheximide cs, Shiga toxin inh)
CC(=O)Nc1ccc(S(=O)(=O)NCC(=O)NCCc2ccc(S(N)(=O)=O)cc2)cc1	Pf growth 96h 0.83µM
S=c1[nH]c2cc(-c3ccccc3)ccc2o1	none
COCCN1C(=S)N[C@@H](c2ccccc2)C(C(=O)OC)=C1C	Pf growth 48h inconclusive
CC(NC(=O)c1ccccc1OC(F)F)c1ccc(-n2ccnc2)cc1 (configuration not stated)	Pf growth 48h inconclusive, Pf growth 96h 11.7µM
CCOC(=O)c1[nH]c2ccc(F)cc2c1NC(=O)CN1CCN(C/C=C/c2ccccc2)CC1	Pf growth 48h 9.3µM, Pf growth 96h 5.9µM
CC(NC(=O)c1ccccc1Cl)C1CC2CCC1C2 (configuration not stated)	none
O=C(O)CSCC(=O)N1CCN(c2ccnc3cc(Cl)ccc23)CC1	Pf growth 48h inconclusive, Pf growth 96h inconclusive
CC(C)(C)c1ccc(NC(=O)N2CCCN(c3c(Cl)cncc3Cl)CC2)cc1	Pf growth 48h 10µM, Pf growth 96h inconclusive
COc1ccc(NC(=O)Cn2c(NCC(C)O)nc3ccccc32)cc1Cl (configuration not stated)	Pf growth 96h inconclusive
CC1=C(/C=C/C(C)=C/C=C/C(C)=C/CO)C(C)(C)CCC1	Pf growth 48h inconclusive, Pf growth 96h 11µM (no result: Cycloheximide cs, Shiga toxin inh)
Cc1ccc(-c2nc(-c3ccncc3)no2)cc1C	Cycloheximide cs 51.8, Shiga toxin inh 132.9
CCOC(=O)c1c(C)nc(C)c(C(=O)OCC)c1-c1ccc(Br)cc1	Pf growth 96h 13µM
CCOC(=O)C1=C(O)C(=O)N(c2ccc(S(N)(=O)=O)cc2)C1c1ccccc1 (configuration not stated)	none
CNC(=S)Nc1cccc(Cl)c1C	none
C#CCOCCOCCOCCNc1nc(N2CCN(C(=O)[C@H](CCCCN)n3cc([C@@H](N)C(C)CC)nn3)CC2)nc(N2CCN(C(=O)[C@H](Cc3cc4ccccc4[nH]3)n3cc([C@@H](N)CC(C)C)nn3)CC2)n1 (some centres not stated)	none
CC(=O)Nc1ccc(C)c(NS(=O)(=O)c2cccc(C(F)(F)F)c2)c1	Pf growth 48h 1.85µM, Pf growth 96h 3.7µM
O=C(c1cc(COc2ccc(F)cc2Cl)on1)N1CC2C[C@@H]3CC1C[C@H](C2)C3	Cycloheximide cs 30.4, Shiga toxin inh 101.8
CC(CC(=O)N1CCc2ccccc21)c1ccccc1 (configuration not stated)	Cycloheximide cs 17.8 (no result: Pf growth 48h)
COc1cccc(-c2ccc(SCC(=O)c3ccccc3)nn2)c1	Shiga toxin inh 48.1
O=C(c1ccc([N+](=O)[O-])o1)N1CCN(c2nc3c(F)cc(F)cc3s2)CC1	Pf growth 48h 1µM, Pf growth 96h 0.33µM (no result: Cycloheximide cs, Shiga toxin inh)
O=C1CN(C(=O)/C=C/c2ccc(Cl)cc2Cl)CCN1	Cycloheximide cs 34, Shiga toxin inh 59
CC(=O)Nc1ccc(SCC(=O)c2cc(C)n(Cc3cccs3)c2C)cc1	Cycloheximide cs 77, Shiga toxin inh 101
O=C(Nc1cccnc1Cl)c1cc(-c2ccco2)on1	Cycloheximide cs 40.9, Shiga toxin inh 82.6 (no result: Pf growth 48h, Pf growth 96h)
CCOc1ccc(C(=O)O/N=C(\N)c2ccc([N+](=O)[O-])cc2)cc1OCC	Pf growth 48h inconclusive, Pf growth 96h inconclusive
CCOc1cc2[nH]c(=O)n(CCC(=O)N3CCN(c4ccccc4OC)CC3)c(=O)c2cc1OCC	Pf growth 48h inconclusive, Pf growth 96h 12µM
O=S(=O)(Nc1ccc2c(c1)OCO2)c1ccc(Cl)cc1F	none (no result: Cycloheximide cs, Shiga toxin inh)
O=C(NCc1ccccc1CN1CCCC1)C1CCN(C(=O)c2ccc(F)cc2)CC1	Pf growth 48h inconclusive (no result: Cycloheximide cs, Shiga toxin inh)
CSc1ncccc1C(=O)Nc1cc(C)ccn1	Cycloheximide cs 11
COc1ccc(CSc2ccc(-c3nc4ccccn4c3NCc3ccccc3)cc2OC)cc1	Pf growth 48h 10µM, Pf growth 96h inconclusive (no result: Cycloheximide cs, Shiga toxin inh)
O=C(Nc1c2c(nn1-c1ccccc1)CS(=O)C2)c1ccc2c(c1)OCO2 (configuration not stated)	none
CCOC(=O)C1CCCN(C2=NC(=O)/C(=C/c3ccc(OC)cc3OC)S2)C1 (configuration not stated)	Pf growth 48h 6.6µM
O=C(Nc1ccc(OCc2ccccc2)cc1)c1cccnc1	Cycloheximide cs 20, Shiga toxin inh 41 (no result: Pf growth 48h)
COc1ccc(C(=O)N(Cc2ccco2)Cc2cccs2)cc1	none (no result: Pf growth 48h, Pf growth 96h)
Cc1ccc(-n2sc3ccccc3c2=O)cc1S(=O)(=O)N1CCCCC1	Cycloheximide cs 11.9, Pf growth 48h 2.62µM, Pf growth 96h 4.15µM
